# Source: PubChem BioAssay (National Center for Advancing Translational Sciences (NCATS))
# Shown are actives, neighbours in structure and some others; about 6.1% of the full set was active somewhere.
# D1 ag: activates the human D1 dopamine receptor. P21728. HEK293 T-REx D1 cells, calcium flux, agonist mode. activation, % at 2 µM. 360,000 tested, 1% active; in the data active means activation above about 30%
#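 Agonism was scored from calcium flux recorded over 180 s (1 read/s) after pintool compound addition, following a 10-cycle baseline. Cells were inducible force-coupled HEK293 TREx D1, plated overnight at 30 C and loaded with no-wash calcium dye.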
# D3 ag: agonists of human D3 dopamine receptor | P35462 | D3R DiscoveRx beta-arrestin cells, luminescence, 90 min | max activation, % | 410,000 tested, 0.58% active; in the data active means max activation above about 30%
# Target sequence (P35462 whole entry, looked up): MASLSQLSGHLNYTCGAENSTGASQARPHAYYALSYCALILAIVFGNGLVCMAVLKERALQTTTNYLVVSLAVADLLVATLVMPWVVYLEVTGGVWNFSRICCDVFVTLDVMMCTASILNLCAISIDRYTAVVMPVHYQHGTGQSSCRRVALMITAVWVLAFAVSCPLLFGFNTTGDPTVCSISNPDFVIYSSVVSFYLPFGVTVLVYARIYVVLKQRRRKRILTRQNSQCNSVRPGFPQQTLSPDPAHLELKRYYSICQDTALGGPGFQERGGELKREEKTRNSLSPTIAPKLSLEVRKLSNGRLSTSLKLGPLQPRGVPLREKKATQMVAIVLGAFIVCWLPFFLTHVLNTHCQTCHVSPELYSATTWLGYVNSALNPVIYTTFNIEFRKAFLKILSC
#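 Agonist mode: compounds and dopamine controls were applied to plated cells for 90 min at 37 degrees C after an overnight attachment at 1500 cells/well. Luminescent read-out followed 30 - 60 minutes at room temperature with DiscoveRx detection reagent.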
# D1 PAM: human D1 dopamine receptor positive modulation. P21728. HEK293 TREx D1 cells, calcium flux, dopamine EC20 potentiation. potentiation, % at 10 µM. 360,000 tested, 0.036% active. AID 504651; in the data active means potentiation above about 30%
# DRD3 antagonist: D3 dopamine receptor (human) antagonism | P35462 | D3R cells, DiscoveRx beta-arrestin luminescence, antagonist mode; active compounds read low | max response, negative = inhibition, % | 360,000 tested, 2.5% active | AID 652054; in the data active means max response below about -50%
#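 Cells expressing the human receptor were seeded at 1500 cells/well, incubated overnight at 37 degrees C in 5% CO2, then exposed to library compounds with dopamine controls for 90 minutes at 37 degrees C before luminescent detection.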
# D1 antag: blocks dopamine activation of the human D1 receptor; P21728; HEK293 TREx D1 cells, calcium flux, dopamine EC80; active compounds read low; activity change, negative = inhibition, % at 10 µM; 360,000 tested, 3.2% active; AID 504652; in the data active means activity change below about -30%
#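 Calcium flux readout: force-coupled, inducible Hek293 Trex D1 line, cells induced overnight at 30 C with tetracycline, dye-loaded 30–90 min at RT. Antagonism scored against EC80 dopamine challenge given 180 s after compound.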
# Hits are given with their value; . = inactive; ? = inconclusive; / = no result shown; ! = repeats disagree.
SMILES,D1 ag,D3 ag,D1 PAM,DRD3 antagonist,D1 antag
C=CCN1CC[C@]23c4c5ccc(O)c4O[C@H]2[C@@H](O)C=C[C@H]3[C@H]1C5,/,.,/,/,/
COC(=O)[C@H]1[C@@H](OC(=O)c2ccccc2)C[C@@H]2CC[C@H]1N2C,/,.,/,/,/
CO/C=C(/C(=O)OC)c1ccccc1Oc1cc(Oc2ccccc2C#N)ncn1,/,.,/,/,/
CC(=O)Nc1ccc(OC(=O)N(C)c2ccccc2)cc1,.,.,.,.,.
Clc1ccc(CNC2CN3CCC2CC3)cc1 (stereo not given),.,.,.,.,-75
O=c1[nH]c(=O)n(C2CCCCC2)c(O)c1C=Nc1ccc(N2CCOCC2)cc1,.,.,.,.,.
COC(=O)C1=C(c2cccc(C#N)c2)C[C@@H]2CC[C@H]1N2C(=O)N1CCCCC1,.,.,.,.,-37.2
COC(=O)c1ccc(NC(=O)c2cccn(Cc3ccccc3C)c2=O)cc1,.,.,.,/,.
CNC(C)Cc1ccccc1Sc1ccc(O)cc1 (stereo not given),.,.,.,-73,-59
CCCCn1c(O)c(C(CC)=NCCCN(C)C)c(=O)[nH]c1=O,.,.,.,-64,.
CC(C)c1ccc(NC(=O)CN2C(=O)CN=C(c3ccccc3)c3ccccc32)cc1,.,.,.,/,.
CCC(=NCCOc1ccc(Cl)cc1)c1c(O)n(C)c(=O)n(C)c1=O,.,.,.,.,-42
O=C(OC1CCN(CCCl)CC1)C(c1ccccc1)c1ccccc1,.,.,.,-94.8,.
CCN1/C(=C\C=C\C2=[N+](CC)c3ccccc3C2(C)C)C(C)(C)c2ccccc21,204.1,.,.,-96.2,.
COc1cc(OC)c(OC)cc1CNC(C)C(O)c1ccccc1 (stereo not given),.,.,.,-67,.
O=C(c1ccc2c(c1)OCO2)C1CCCN(Cc2c(F)cccc2Cl)C1 (stereo not given),.,.,.,?,.
CC(=O)[O][Hg][c]1ccccc1,/,.,/,/,/
C[N+]1(C)[C@@H]2CC[C@H]1CC(OC(=O)C(c1ccccc1)c1ccccc1)C2 (stereo not given in full),.,.,.,.,.
CCn1c(O)c(N=Nc2ccc(S(=O)(=O)N3CCOCC3)cc2)c(=O)n(CC)c1=S,.,.,.,-70.9,.
COC(=O)C1C2CC[C@@H](CC1OC(=O)c1ccccc1)N2 (stereo not given in full),/,41,/,.,/
COc1ccc(-c2nc3ccc(Br)cn3c2CC(=O)N2CCCC2)cc1OC,/,.,/,-52,/
Cc1c(N=Nc2c(O)[nH]c(=S)[nH]c2=O)c(=O)n(-c2ccccc2)n1C,.,.,.,-65.6,.
C[C@H]1OC[C@@H](C[N+](C)(C)C)O1,47.0,.,.,.,.
COC(=O)C1=C(c2ccc(C(C)=O)cc2)C[C@@H]2CC[C@H]1N2C(=O)NCc1ccc(C(F)(F)F)cc1,47.9,.,.,.,-41.4
C[C@@H]1[C@H](O)[C@@H](C)/C=C/C=C/CC/C=C/C=C/C=C/C=C/[C@H](O[C@H]2O[C@@H](C)[C@H](O)[C@@H](N)[C@H]2O)CC2O[C@](O)(C[C@@H](O)[C@H](O)CC[C@@H](O)C[C@@H](O)C[C@@H](O)CC(=O)O[C@H]1C)C[C@H](O)[C@H]2C(=O)O,/,.,/,/,/
SMILES,D1 ag,D3 ag,D1 PAM,DRD3 antagonist,D1 antag
CCC(=NCCc1c[nH]c2ccccc12)c1c(O)n(C)c(=O)n(C)c1=O,.,65,.,.,-31
COc1ccc(OC)c(C(O)C2CCCCN2)c1 (stereo not given),.,.,.,-61.3,.
COCCNCCOc1ccc(C(C)(C)c2ccccc2)cc1,37.6,.,.,-57.2,.
O=C(c1ccc2c(c1)OCO2)C1CCCN(CC2CCCCC2)C1 (stereo not given),.,.,.,-83,.
Cc1ccc(Cn2cccc(C(=O)Nc3nnc(C)s3)c2=O)cc1,.,.,.,/,/
Cc1cc2c(C(C)C)c(O)c(O)c(C=O)c2c(O)c1-c1c(C)cc2c(C(C)C)c(O)c(O)c(C=O)c2c1O,34!,.,.,/,.
Cc1ccc(Cl)c(O)c1,/,.,/,/,/
CCOc1c(Cl)cc(CNC(C)C(O)c2ccccc2)cc1OC (stereo not given),.,.,.,.,.
CC(NCc1ccc(Cl)cc1)C(O)c1ccccc1 (stereo not given),.,.,.,-105,.
CN1CCc2nc(SCc3ccccc3Br)c(C#N)cc2C1,.,.,.,-81,-35
COc1cc(/C=C/c2nc3ccccc3c(=O)n2-c2ccc(Br)c(C)c2)ccc1O,.,.,.,/,.
Cc1ccsc1C(=O)C1CCCN(Cc2cnc(N3CCCC3)s2)C1 (stereo not given),.,.,.,-79,.
NC(=O)CSc1nnc([C@@H](N)Cc2c[nH]c3ccccc23)o1,.,.,.,.,-44
CCN(CC)C(=O)c1ccc(NC(=O)c2cc(S(=O)(=O)N3CCCCCC3)ccc2OC)cc1,.,.,.,.,.
CC(NCc1cccc(Cl)c1Cl)C(O)c1ccccc1 (stereo not given),.,.,.,.,.
CC(=O)Nc1ccc(OC(=O)N(C)c2ccc(C)cc2)cc1,.,.,.,.,-38.0
COc1ccc(CN2CCCC(C(=O)c3sccc3C)C2)cc1O (stereo not given),.,.,.,-73.8,.
COc1cc(CN2CCCC(C(=O)c3sccc3C)C2)cc(Cl)c1O (stereo not given),.,.,.,-51.2,.
C=CC[C@]1(O)CC[C@H]2[C@@H]3CCC4=CCCC[C@@H]4[C@H]3CC[C@@]21C,/,.,/,/,/
CC(=O)c1cn(Cc2ccccc2C#N)c2ccccc12,.,.,.,.,-34.1
CSc1ncc(C(=O)Nc2ccc(Cl)cc2C(=O)c2ccccc2)c(C)n1,.,.,.,/,.
O=C(Nc1ccccc1F)OC1CN2CCC1CC2 (stereo not given),.,.,.,.,.
O=c1[nH]c(=S)n(-c2ccc(Cl)cc2)c(O)c1C=Nc1ccc(N2CCOCC2)cc1,41.6,.,.,.,.
O=P(Nc1cccc(F)c1)(Oc1ccccc1F)Oc1ccccc1F,.,.,.,.,-37.0
Clc1ccccc1N1CCN(Cc2ccc3c(c2)OCO3)CC1,.,.,.,-88,.
SMILES,D1 ag,D3 ag,D1 PAM,DRD3 antagonist,D1 antag
CCN(CC)C(=O)c1ccc(NC(=O)c2cccc(S(=O)(=O)N3CCN(Cc4ccccc4)CC3)c2)cc1,.,.,.,.,-32
O=[N+]([O-])c1cc(F)c(N2CCCCC2)cc1Br,.,.,.,.,.
CCCC(C)(COC(N)=O)COC(=O)NC1CC1 (stereo not given),/,.,/,/,/
Cc1ccc(Cn2cccc(C(=O)Nc3cc([N+](=O)[O-])ccc3C)c2=O)cc1,.,.,.,/,/
CC(C)(C)CC(C)(C)c1ccc(O)cc1,/,.,/,/,/
CCOC(=O)[C@]12Cc3cc(C)ccc3[C@H]1N(C1CCCCC1)C(=O)c1cc(OC)ccc12,/,.,/,-64,/
CC(=O)O[C@H]1C[C@H](O[C@H]2[C@@H](O)C[C@H](O[C@H]3[C@@H](O)C[C@H](OC4CC[C@@]5(C)C(CC[C@@H]6[C@@H]5CC[C@]5(C)[C@@H](C7=CC(=O)OC7)[C@@H](O)C[C@]65O)C4)O[C@@H]3C)O[C@@H]2C)O[C@H](C)[C@H]1O[C@@H]1O[C@H](CO)[C@@H](O)[C@H](O)[C@H]1O (stereo not given in full),/,.,/,/,/
CCCCn1c(O)c(C(C)=NCCCN(C)C)c(=O)[nH]c1=O,.,.,.,.,.
O=C(NC(=O)c1c(F)cccc1F)Nc1ccc(Cl)c(Oc2ncc(C(F)(F)F)cc2Cl)c1,/,.,/,/,/
